# From PubChem BioAssay AID652126 (The Scripps Research Institute Molecular Screening Center, 2013)
# Hit rate of the full screen: of about 370,000 compounds, about 3,700 (1%) were called active.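 The calls were made as follows: active = activation above the mean over all tested compounds plus 3 SD (cut at about 0.9% in these data); inactive = the rest.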 Many of the other results were omitted from the sample, so actives are more common in it than they were.
# Tested on: Nuclear hormone receptor DAF-12 (Strongyloides stercoralis)
# Test: ssDAF-12 driven luciferase reporter activation – cell-based, luminescence, HEK293, GRIP1 co-expression, lit1-tk-luc, primary screen (AID 652126);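 also: 0% = DMSO-only wells and 100% = 3 µM delta7-dafachronic acid wells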
# Conditions: HEK293 ssDAF-12/GRIP1 lit1-tk-luc reporter, at 6.8 µM, stronger effect = higher value, % of 3 µM dafachronic acid response
row,SMILES,activation
1,Cc1ccc2nc(SCc3nnc(-c4ccccc4[N+](=O)[O-])o3)c(C#N)cc2c1,-1.27% (inactive)
2,O=C(O/N=C(/c1ccccc1)c1ccncc1)c1ccccc1[N+](=O)[O-],-0.74% (inactive)
3,CCOC(=O)[C@]12CCCC3=C1N(CCC3)C(=O)[C@@H](CC(=O)NCc1cccs1)C2,-1.02% (inactive)
4,Cc1cccc(NC(=O)c2ccc3ccccc3n2)n1,1.11% (active)
5,O=C(CN1C(=O)CCS(=O)(=O)c2ccccc21)NCc1ccc(F)cc1,-1.14% (inactive)
6,COC(=O)c1cc(S(=O)(=O)N2CCN(c3ccccc3C)CC2)cn1C,-1.46% (inactive)
7,Cc1ccc(SCCSc2ncccn2)cc1,0.96% (active)
8,Cc1ccc(-c2nc3ccccc3[nH]2)cc1N,2.5% (active)
9,COc1ccccc1S(=O)(=O)NCc1ccc(C(=O)N(C)Cc2ccc(F)cc2)cc1,-1.02% (inactive)
10,O=C(NCc1ccc(Cl)cc1)C1CCCN(c2nc3ccccc3o2)C1 (stereo not drawn),-1.04% (inactive)
11,O=C(CSc1nnc(COc2ccccc2)n1Cc1ccco1)c1ccc2ccccc2c1,-1.35% (inactive)
12,O=C(COc1ccccc1Cl)Nc1ccccc1C(=O)NC1CC1,-0.61% (inactive)
13,C=CCN(Cc1ccc2c(c1)OCO2)C(C#CC1CC1)C(C)(C)C (stereo not drawn),-1.38% (inactive)
14,CN(C)Cc1cn(-c2ccc(-c3noc4c3C(=O)N(CC(=O)N3CCOCC3)CC4)cc2)nn1,-0.67% (inactive)
15,O=C(Nc1ccccc1)Nc1nc2ccccc2s1,2.17% (active)
16,O=C(O)c1ccc(N/N=C/c2cn(-c3ccccc3)nc2-c2cccs2)cc1,1.45% (active)
17,Cc1cc(NC(=O)CSCc2ccccc2C)no1,-1.6% (inactive)
18,COc1ccc(-c2cc(-c3nnc(SCC(=O)Nc4cccc5ccccc45)n3N)[nH]n2)cc1,-1.73% (inactive)
19,COc1ccccc1NC(=O)c1c(Br)cnn1C,-1.57% (inactive)
20,CCOC(=O)[C@@]12CN(C(=O)OC(C)(C)C)CC=C1N(Cc1ccc(OC)cc1)C(=O)[C@H]2CC(=O)NCc1ccc(OC)c(OC)c1,-0.75% (inactive)
21,c1cncc(CNc2ccnc(-c3ccc4c(c3)OCO4)n2)c1,-1.42% (inactive)
22,O=C1Nc2ccccc2C1=NN=Cc1ccco1,0.04% (inactive)

row,SMILES,activation
1,CCCCOCCCNC(=O)C[C@H]1C[C@@]2(C(=O)OC)C(=C[C@H](COCc3ccccc3)O[C@@H]2C)N(Cc2cccc3ccccc23)C1=O,-1.25% (inactive)
2,Cc1nnsc1C(=O)NCc1c(F)cccc1Cl,-0.35% (inactive)
3,CC(C)c1cccc(-c2csc(C(O)c3ccccc3)n2)c1 (stereo not drawn),-1.41% (inactive)
4,Oc1ccccc1-c1cc(-c2ccc(Cl)cc2)n[nH]1,3.08% (active)
5,C[C@H](C(=O)N(C)c1ccccc1)[C@@H](O)c1ccc(Cl)cc1,-1.24% (inactive)
6,O=C(NC1CCCCN(Cc2cccc(C(F)(F)F)c2)C1=O)c1ccccc1I (stereo not drawn),-1.74% (inactive)
7,CCC(C)(C)NC(=O)CN(C(=O)CCC(=O)Nc1nccs1)c1ccc2c(c1)OCO2,1.27% (active)
8,C=CCN1C(=O)[C@@H](CC(=O)NCCCOCCCC)[C@]2(C(=O)OCC)CCCCC/C=C/12,-0.98% (inactive)
9,CN(C)CCNC(=O)c1ccc(Cl)c2cc3ccccc3nc12,2.74% (active)
10,OC(c1ccccc1)c1nc(-c2cnc3ccccc3c2)cs1 (stereo not drawn),1.25% (active)
11,CCC(c1ccc(NC(=O)OC(C)(C)C)cc1)c1cc(OC)cc(OC)c1 (stereo not drawn),-1.95% (inactive)
12,CCOc1ccc2c(c1)C(c1ccc(C)cc1)=NNC(c1ccc(C)cc1)=N2,-0.66% (inactive)
13,O=C(CN1CCSCC1)N/N=C/c1ccc(F)cc1F,-1.01% (inactive)
14,CCC(=O)Nc1ccc2c(c1)C(=O)N(C)[C@@H]1CC[C@@H](CC(=O)NCCc3ccccc3)O[C@H]1CO2,-0.55% (inactive)
15,COc1ccccc1NC(=O)c1ccc(C)s1,1.3% (active)
16,Nc1nc2c(Br)ccc(Br)c2cc1C(=O)NCCc1ccccc1,-1.14% (inactive)
17,CCOC(=O)c1ccccc1NC(=O)c1c(N)n(C)c(=O)[nH]c1=O,-0.82% (inactive)
18,NC1=NN(c2cccc(C(=O)O)c2)C(=O)C1,0.3% (inactive)
19,COc1ccccc1C(=O)NCCC(=O)NC1=NCCS1,-0.76% (inactive)
20,CCOc1ccc(NC(=O)c2ccc(NC(=O)CN3C(=O)C(=O)N(CC(C)C)C3=O)cc2)cc1,-0.14% (inactive)
21,Fc1ccc2cnc(-c3ccccc3)cc2c1,0.89% (inactive)
22,CCOC(=O)N1CCN(C(=O)C[C@H]2C[C@@]3(C(=O)OC)C(=C[C@H](C(C)(C)C)O[C@@H]3C)N(Cc3ccc(Cl)cc3Cl)C2=O)CC1,-1.86% (inactive)

row,SMILES,activation
1,CC(=O)OCCN1CCCC12CCC(c1ccccc1)CC2 (stereo not drawn),-0.84% (inactive)
2,CCC(CO)Nc1cccc2c1S(=O)(=O)N(Cc1cn(Cc3ccccc3C(F)(F)F)nn1)Cc1ccccc1O2 (stereo not drawn),-1.78% (inactive)
3,COCCCNC(=O)C[C@H]1C[C@@]2(C(=O)OC)C(=C[C@H](C(C)(C)C)O[C@@H]2C)N(Cc2ccc(Cl)cc2Cl)C1=O,-0.31% (inactive)
4,Cc1cccc(NC(=O)c2cccc(C(=O)Nc3cccc(C)c3C)n2)c1C,-0.53% (inactive)
5,COc1ccc(-c2cc(C(=O)NC(C(=O)O)C(C)C)c(C)o2)cc1OC (stereo not drawn),-0.63% (inactive)
6,CC1(C)N=C(N)NC(Nc2ccc(Cl)cc2)=N1,-1.4% (inactive)
7,Cc1ccc(C)c(NC(=O)CCS(=O)(=O)c2ccccc2)c1,-0.72% (inactive)
8,COc1ccccc1C(=O)NC1CCCCN(C(C)C)C1=O (stereo not drawn),-0.64% (inactive)
9,CCOC(=O)[C@]12CCCC3=C1N(CCC3)C(=O)[C@@H](CC(=O)NCC13CC4CC(CC(C4)C1)C3)C2,-0.93% (inactive)
10,CS(=O)(=O)c1ccccc1C(=O)Nc1ccc2sccc2c1,-1.02% (inactive)
11,Clc1ccc(-c2cc(C3CCNCC3)[nH]n2)c(Cl)c1,-1.62% (inactive)
12,COC(=O)c1ccc(NC(=S)Nc2cccc(C)n2)cc1,-0.35% (inactive)
13,COc1ccc(/C=N/Nc2ncnc3sc4c(c23)CCCC4)cc1O,-0.66% (inactive)
14,CN1C[C@]2(C=C3CCCCC3n3c(=O)n(-c4ccccc4)c(=O)n32)N=C1NC(=O)c1ccccc1 (stereo partly drawn),0.04% (inactive)
15,N#Cc1ccc(C2N=C(c3ccccc3)NO2)cc1 (stereo not drawn),0.03% (inactive)
16,Cc1ccc2nc(-c3ccccc3)c(CC3CCCCC3)n2c1,1.3% (active)
17,CC(C)N1CCCCC(NC(=O)c2ccc3ccccc3c2)C1=O (stereo not drawn),-0.75% (inactive)
18,CC(NCc1ccco1)C(=O)N1CCCCC1 (stereo not drawn),-1.35% (inactive)
19,NS(=O)(=O)c1ccccc1NC(=O)c1c(O)c2ccccc2[nH]c1=O,1.94% (active)
20,OCCC1CN(Cc2ccc(Oc3ncccn3)cc2)CCN1CCc1ccccc1 (stereo not drawn),-0.5% (inactive)
21,COC(=O)C1CCN(C(=O)COC(=O)c2cc(S(=O)(=O)N3CCOCC3)ccc2C)CC1,-1.23% (inactive)
22,Cc1nc2ccc(C(=O)N3CCSCC3)cc2s1,-1.17% (inactive)

row,SMILES,activation
1,O=C(O)c1n[nH]nc1-c1ccccc1,-1.32% (inactive)
2,COc1ccc(N2CCN(CCNS(=O)(=O)c3ccc(Cl)s3)CC2)cc1,-0.86% (inactive)
3,Fc1ccc2nc(-c3ccccc3)nc(SCc3nnc(-c4ccccc4)o3)c2c1,1.48% (active)
4,Cc1ccc(N/C=C/C(=O)c2ccccc2)cc1C,3% (active)
5,OCCC1CN(Cc2cnc(-c3ccccc3)s2)CCN1CCc1ccccc1 (stereo not drawn),-1.41% (inactive)
6,Cc1ccc(Cn2cc(COC(=O)N(C)Cc3ccccc3)nn2)cc1,-0.46% (inactive)
7,O=C(NC1CCCC1)C1CSCCS(=O)(=O)N1Cc1ccccc1 (stereo not drawn),-1.05% (inactive)
8,Cn1c(=O)c(Sc2ccc(Cl)cc2)c(O)c2ccccc21,0.04% (inactive)
9,CCOC(=O)/C=C/c1ccccc1O,-1.38% (inactive)
10,COc1ccc(C2=Nc3cc(C)ccc3OC2)cc1,1.43% (active)
11,COc1ccc(CN(CCN2CCOCC2)C(=O)c2ccc(C)cc2)cc1OC,-0.08% (inactive)
12,CC(C)(C)NC(=O)Cn1cnc2cc([N+](=O)[O-])ccc2c1=O,-1.52% (inactive)
13,COc1cccc(CNC(=O)C2CCCN(c3nc4ccccc4o3)C2)c1OC (stereo not drawn),1.04% (active)
14,O=C(NC1=NCCS1)c1ccc(Cl)s1,-1.02% (inactive)
15,CC(CCN1CCC(C(O)(c2ccccc2)c2ccccc2)CC1)Oc1ccc(Cl)cc1 (stereo not drawn),-0.71% (inactive)
16,COc1ccc(C(=O)Nc2ccc(-n3nncc3C(C)(C)C)cc2)cc1,-1.68% (inactive)
17,CCOC(=O)N1CCN(C(=O)C[C@@H]2C(=O)N(CCc3ccc(Cl)cc3)C3=CCCC[C@]32C(=O)OCC)CC1,-1.59% (inactive)
18,COc1ccc(C2CC(=O)n3c(nc4ccccc43)S2)cc1OC (stereo not drawn),-1.19% (inactive)
19,Cc1ccc(C)c(-n2c(SCC(=O)O)nc3sc4c(c3c2=O)CCCC4)c1,-1.01% (inactive)
20,CCN(CC)C(=O)CC[C@@H]1CC[C@]2(CCCN(S(=O)(=O)C3CCCCC3)C2)O1,-1.11% (inactive)
21,CCN(CC)c1nc(-c2ccccc2)cc(C(F)(F)F)c1C#N,-0.98% (inactive)
22,O=C(OC12CCCN(C1)/C(=C/c1ccccc1)C2)c1ccco1 (stereo not drawn),-0.69% (inactive)
